Assay outcomes as filed in PubChem.
Tau fluor cs: counter-screen for tau fibril formation inhibitors. 280,000 tested, 0.93% active. Potency, µM (top dose mostly 57.7 µM), inactives show top-dose activity change, negative = decrease. AID 1463. tau K18 P301L Alexa594 fluorescence, heparin fibrillization; also: potency is read from the fitted curve at half-maximal effect; nearly all actives have a fitted effect of over 55% in size
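Human K18 P301L tau (15 uM unlabeled plus 0.24 uM Alexa 594-labeled, final) in 100 mM sodium acetate pH 7 was mixed with compound and 20 uM heparin and incubated 6 hr at 37 C.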
Tau fibril ThT: inhibitors of human tau fibril formation, thioflavin T binding | AID 1460 | P10636 | Potency, µM (top dose mostly 57.4 µM), without a hit: top-dose activity, negative = inhibition, usual class: inhibitors | 270,000 tested, 2.1% active | recombinant tau K18 P301L (four-repeat tau fragment), heparin-induced fibrillization, ThT fluorescence; also: potency is read from the fitted curve at half-maximal effect; nearly all actives have a fitted effect of over 55% in size
Target sequence (P10636 561-689 P618L limits assumed): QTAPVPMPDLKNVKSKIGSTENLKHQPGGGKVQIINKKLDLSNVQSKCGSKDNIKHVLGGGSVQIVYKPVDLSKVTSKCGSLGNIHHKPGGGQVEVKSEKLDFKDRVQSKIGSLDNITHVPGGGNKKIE
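Heparin-induced fibrillization of the P301L-mutant K18 repeat-domain fragment of human tau was followed by ThT binding in quantitative high-throughput format.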
FBPA coupling cs: coupling enzyme interference in Giardia aldolase counter-screen; coupling enzyme system counterscreen, AmpLite Red fluorescence; activity change, negative = inhibition, % at 58.2 µM, hits read low; 290,000 tested, 0.67% active; AID 2472; in the data active = activity change below about -30%
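Counterscreen lacking aldolase: glyceraldehyde-3-phosphate coupling-enzyme reagent preincubated 10 min at RT with compound (at 57.5 uM final), then substrate/coupling system with AmpLite Red added; fluorescence read at 525/598 nm after 20 min RT.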
USP1 inh: USP1/UAF1 (human) deubiquitinase inhibition | Potency, µM (doses to about 57.1 µM), inactives show top-dose activity change, negative = inhibition, most hits filed as inhibitors | recombinant USP1/UAF1, Ub-Rhodamine cleavage fluorescence | 390,000 tested, 0.23% active | AID 743255; also: potency is read from the fitted curve at half-maximal effect; nearly all actives have a fitted effect of over 60% in size
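USP1/UAF1 complex at 1 nM was preincubated with compound for 15 min at room temperature, then Ub-Rho substrate (150nM final) was added. Fluorescence (480/540 nm) was read kinetically, 6 reads every 60 seconds.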
Tau fibril FP: tau fibrillization inhibition (FP) | P10636 | K18 P301L tau heparin fibrillization, Alexa594 FP, 6 h | Potency, µM (top dose mostly 57.7 µM), for inactives: top-dose activity, negative = inhibition, most hits filed as inhibitors | 280,000 tested, 0.39% active; also: potency is read from the fitted curve at half-maximal effect; nearly all actives have a fitted effect of over 55% in size
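Human tau K18 […] P301L fragment, 15 uM unlabeled plus 0.24 uM Alexa 594-labeled tau (final), with compound and 20 uM heparin in 100 mM sodium acetate pH 7; 6 hr at 37 C, then Alexa 594 FP read.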
An asterisk follows results filed as active; [ ] = remark or other dose. Compounds with a hit are over-represented: about 2.3% of the library has one in this group of screens. Unless noted, calls follow the shape of the dose curve; as a rule, active = well fitted curve in the direction sought with a large enough effect; inconclusive = small, poorly fitted or top-dose-only effect, or another doubt; inactive = no such curve, though single readings can be large; an effect the other way counts as inactive or inconclusive. % is scaled to controls: 0 for no effect and ±100 for the full control effect.

What do the screens show for `CC(=O)Nc1ccc(S(=O)(=O)N2CCc3nc(COc4ccccc4)c4c(c3C2)CO[C@@H](C)C4)cc1`?
Tau fluor cs: -2.5%[11.6 µM]; Tau fibril ThT: -1.1%[11.5 µM]; FBPA coupling cs: -0.2; Tau fibril FP: -2.3%[11.6 µM]

Results for COc1cc(CNC(=O)c2ccc(NC(=O)N3CCCCc4ccccc43)cc2)cc(OC)c1OC ?
Tau fluor cs: 3.9%; Tau fibril ThT: 0.0%; USP1 inh: -19.8%; Tau fibril FP: 6.1%

What do the screens show for `N#CC1(C#N)COC23CCCCC2C1(C#N)C(=N)O3` (configuration not stated)?
Tau fluor cs: 1.9%; Tau fibril ThT: 2.1%; FBPA coupling cs: -14.0; USP1 inh: -21.7%; Tau fibril FP: 2.5%

What do the screens show for `COCCCNc1oc(-c2ccc(COc3ccc(Cl)cc3)o2)nc1C#N`?
Tau fluor cs: 11.2µM*[quencher]; Tau fibril ThT: inconclusive; USP1 inh: -2.2%; Tau fibril FP: inconclusive

Results for N#C/C(=N\Nc1ccc([N+](=O)[O-])cc1)C(=N)N1CCOCC1 ?
Tau fluor cs: 0.6%; Tau fibril ThT: inconclusive; FBPA coupling cs: 0.1; USP1 inh: -11.2%; Tau fibril FP: 5.0%

What do the screens show for `Oc1ccc(N=Nc2ccc3c(c2)OCCO3)c(O)c1`?
Tau fluor cs: inconclusive; Tau fibril ThT: 3.16µM*; FBPA coupling cs: 0.2; USP1 inh: -16.0%; Tau fibril FP: 4.9%

Results for C/C(=N\Nc1cccc2cccnc12)c1ccc(N)cc1 ?
Tau fluor cs: inconclusive; Tau fibril ThT: 25.1µM*; FBPA coupling cs: -8.9; USP1 inh: inconclusive; Tau fibril FP: inconclusive

Results for O=C(CNC(=O)c1cccnc1)N=Nc1c(O)[nH]c2c(Br)cc(Br)cc12 ?
FBPA coupling cs: 0.2; USP1 inh: -21.8%

How did Fc1c(F)c(F)c(N/N=C/c2c[nH]c3ccccc23)c(F)c1F do in these assays?
Tau fluor cs: 7.08µM*[quencher]; Tau fibril ThT: 12.6µM*; FBPA coupling cs: 3.0; USP1 inh: -13.8%; Tau fibril FP: inconclusive

Results for CCN(CC)c1ccc(/C=C2\C(=O)N(c3nnc(C)c(=O)[nH]3)N=C2C)cc1 ?
Tau fluor cs: 5.7%; Tau fibril ThT: 7.94µM*; FBPA coupling cs: -7.9; USP1 inh: -27.6%; Tau fibril FP: inconclusive

What do the screens show for `CCOc1ccc2cc(C#N)c(SCC(=O)N3CCC(C)CC3)nc2c1`?
Tau fluor cs: -17.9%; Tau fibril ThT: -12.4%; FBPA coupling cs: 0.1; USP1 inh: -24.3%; Tau fibril FP: inconclusive

How did Cc1ccc(OCC(=O)Nc2cc3nn(-c4ccccc4)nc3cc2C)cc1 do in these assays?
Tau fluor cs: 0.1%; Tau fibril ThT: -6.1%; USP1 inh: -25.5%; Tau fibril FP: 2.6%

Results for CCOC(=O)C1=CN(c2cccc(F)c2)C=C(C(=O)OCC)C1c1cc(OC)c(O)c([N+](=O)[O-])c1 ?
Tau fluor cs: inconclusive; Tau fibril ThT: 12.6µM*; FBPA coupling cs: 0.8; USP1 inh: -5.7%; Tau fibril FP: 9.2%

What do the screens show for `Cc1ccccc1C(=O)Nc1ccc2nc(Nc3cccc(C(F)(F)F)c3)cc(C)c2c1`?
Tau fluor cs: 5.62µM*[quencher]; Tau fibril ThT: -22.8%; USP1 inh: -16.5%; Tau fibril FP: inconclusive

Results for CS(=O)(=O)c1ccc(C(=O)NCCN2C(=O)S/C(=C\c3cccnc3)C2=O)cc1[N+](=O)[O-] ?
Tau fluor cs: inconclusive; Tau fibril ThT: 15.8µM*; FBPA coupling cs: -0.9; USP1 inh: -28.9%; Tau fibril FP: inconclusive
